Assay results: PubChem BioAssay (Tox21)
Values joined by “and” are separate entries in the source; they are usually repeats but may differ in a detail not shown here. Equal values may be shown once. Inconclusive results are not listed. Active and inactive are the calls of the source. Calls follow the shape of the dose curve; as a rule, active = well fitted cell-killing curve with a large enough effect in the repeat runs; inconclusive = weak or mixed curves; inactive = flat fitted curve, though single readings scatter.
% is scaled to controls: 0 for no effect and ±100 for the full control effect; potency is read from the fitted curve at half-maximal effect.

Test: qHTS assay to identify small molecule antagonists of the estrogen related receptor (ERR) signaling pathway from Tox21 library - cell viability counter screen (AID 1224834); also: nearly all actives have a fitted effect of over 30% in size
Details: ERR reporter cells viability, CellTiter-Fluor, 17.5 h; series mostly up to 92.4 µM; viability change, negative = cytotoxic: at the top concentration
How it was run: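 CellTiter-Fluor fluorescence, read after 30 min at 37 C, measures viability of ERR cells. Cells plated at 2,000/well and incubated 6 h before pin-tool compound addition, then exposed 17.5 hours at 37 C.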
For `O=C1C(c2[nH]c3ccc(S(=O)(=O)O)cc3c2O)=Nc2ccc(S(=O)(=O)O)cc21`, the “viability change, negative = cytotoxic” value was -1.48% (inactive). With `CC(=O)[C@H]1CC[C@H]2[C@@H]3CCC4=CC(=O)CC[C@]4(C)[C@H]3CC[C@]12C` the Potency was 30.5 µM (active) and 30.6 µM (active). With `CC(=O)CC(=O)Nc1ccc(S(=O)(=O)O)cc1` the “viability change, negative = cytotoxic” value was -0.226% (inactive). In the case of `CCN(CC)C(=O)c1cc(S(=O)(=O)Cc2ccccc2)c(N2CCC(c3ccccc3)CC2)cc1N(CC)CCN(C)C`, the Potency is reported as 19.1 µM (active). With `COC(=O)C1=C(C)NC(C)=C(C(=O)OCCN2CCN(C(c3ccccc3)c3ccccc3)CC2)C1c1cccc([N+](=O)[O-])c1` (configuration not stated) the Potency was 11.9 µM (active). With `CCCC(=O)OCOC(=O)C1=C(C)NC(C)=C(C(=O)OC)C1c1cccc(Cl)c1Cl` (configuration not stated) the “viability change, negative = cytotoxic” value was -11.6% [at 42.5 µM] (inactive). In the case of `CC/C=C\CCCCCO`, the “viability change, negative = cytotoxic” value is reported as 2.68% (inactive). For `C=CC(C)(CCC=C(C)C)OC=O` (configuration not stated), the “viability change, negative = cytotoxic” value was 3.67% (inactive). With `CCCC1CCC(=O)CC1` the “viability change, negative = cytotoxic” value was 1.68% (inactive). With `CN(C)c1ccc(C(=C2C=CC(=[N+](C)C)C=C2)c2ccc(N(C)C)cc2)cc1` the Potency was 9.64 µM (active) and 12.2 µM (active) and 13.3 µM (active). For `Nc1nc(N)nc(-c2cc(Cl)ccc2Cl)n1`, the “viability change, negative = cytotoxic” value was 3.76% [at 42.5 µM] (inactive). In the case of `C=C(CC)C(=O)c1ccc(OCC(=O)O)c(Cl)c1Cl`, the “viability change, negative = cytotoxic” value is reported as -0.008% [at 42.5 µM] (inactive). In the case of `COc1ccc2cc1Oc1ccc(cc1)C[C@H]1c3c(cc4c(c3Oc3cc5c(cc3OC)CCN(C)[C@@H]5C2)OCO4)CCN1C`, the Potency is reported as 23.7 µM (active). With `Oc1ccccc1O` the Potency was 43.8 µM (active). In the case of `CC1=CCC(=C(C)C)CC1`, the “viability change, negative = cytotoxic” value is reported as -1.48% (inactive). For `CCCCCCCCCCOC(=O)c1ccccc1C(=O)OCCCCCCCC`, the “viability change, negative = cytotoxic” value was 2.06% (inactive). In the case of `C=CC(=O)Nc1cc2c(Nc3ccc(F)c(Cl)c3)ncnc2cc1OCCCN1CCOCC1`, the Potency is reported as 23.7 µM (active). For `Cc1cc(=O)oc2cc(O)cc(O)c12`, the “viability change, negative = cytotoxic” value was 7.19% (inactive). For `O=C(O)[C@H](O)[C@@H](O)[C@H](O[C@@H]1O[C@H](CO)[C@H](O)[C@H](O)[C@H]1O)[C@H](O)CO`, the “viability change, negative = cytotoxic” value was -0.287% [at 42.5 µM] (inactive). For `c1ccsc1`, the “viability change, negative = cytotoxic” value was 0.0711% (inactive). In the case of `Nc1cc(Cl)c(O)c(Cl)c1`, the “viability change, negative = cytotoxic” value is reported as -8.17% (inactive). In the case of `CN(C)C(=O)COC(=O)Cc1ccc(OC(=O)c2ccc(N=C(N)N)cc2)cc1`, the “viability change, negative = cytotoxic” value is reported as 7.01% [at 42.5 µM] (inactive). In the case of `Nc1ccc(NCCO)c([N+](=O)[O-])c1`, the Potency is reported as 48.6 µM (active). For `C[Si](Cl)(c1ccccc1)c1ccccc1`, the “viability change, negative = cytotoxic” value was -11.2% (inactive). With `Cc1cccc(C)c1NC(=O)c1ccc(N)cc1` the “viability change, negative = cytotoxic” value was 1% [at 42.5 µM] (inactive). In the case of `CCC(COC(=O)CCS)(COC(=O)CCS)COC(=O)CCS`, the “viability change, negative = cytotoxic” value is reported as 0.476% (inactive). With `CC(C)OC(=O)C(O)(CC(=O)O)CC(=O)O` the “viability change, negative = cytotoxic” value was 5.53% (inactive). For `S=c1nccc[nH]1`, the “viability change, negative = cytotoxic” value was 0.257% (inactive). For `CCC(C)[O-].CCC(C)[O-].CCOC(=O)/C=C(/C)[O-].[Al+3]`, the “viability change, negative = cytotoxic” value was 0.164% (inactive). With `CN1CCN(Cc2cc(-c3ccc4[nH]c(=O)oc4c3)co2)[C@@H](c2ccc(F)cc2)C1` the Potency was 23.4 µM (active). With `OC1CCCc2ccccc21` (configuration not stated) the “viability change, negative = cytotoxic” value was -0.475% (inactive). In the case of `Cc1nc(-c2ccc(Cl)cc2)oc1COC(C)(C)C(=O)O`, the “viability change, negative = cytotoxic” value is reported as 1.87% [at 42.5 µM] (inactive). In the case of `O=C(O)c1cccc(C(F)(F)F)c1`, the “viability change, negative = cytotoxic” value is reported as 1.39% (inactive). In the case of `CCCCOC(=O)CO`, the “viability change, negative = cytotoxic” value is reported as 2.31% (inactive). For `CCC(C)(CCC(C)C)C(=O)[O][Sn]([CH3])([CH3])[O]C(=O)C(C)(CC)CCC(C)C` (configuration not stated), the “viability change, negative = cytotoxic” value was -1.47% (inactive). With `[Cu+]` the “viability change, negative = cytotoxic” value was -4.57% (inactive). With `O=C(O)CN(CCN(CC(=O)O)CC(=O)O)CC(=O)O` the viability change, negative = cytotoxic was 1.59% [at 3.27 µM] (inactive).
